An excerpt weighted towards active compounds, which were near 4.9% of everything screened.
HSP90 refold inh – inhibitors of HSP90 luciferase refolding in rabbit reticulocyte lysate; luciferase refolding luminescence, 3 h; inhibition, % at 5.6 µM; 290,000 compounds, 0.91% hits;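 active = inhibition above the screen-wide mean plus 3 SD, computed separately per campaign, cut at about 16% in these data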;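 also: inhibitors lower the luminescence because luciferase stays unfolded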
HSF1 activator – increases HSF-1 driven luciferase reporter signal. NIH3T3-HGL HSF-1 luciferase reporter, MG132, 8 h; 100% = twice DMSO control signal. activation, % at 9 µM. 300,000 compounds, 1.7% hits;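 active = mean replicate activation of at least 50% with a set share of replicates each reaching 50%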
dFosB act – enhances mouse delta FosB homodimer DNA binding; P13346; purified delta FosB, TAMRA-CDK5 oligo fluorescence polarization; percent of positive-control signal above neutral wells; activation, % at 25 µM; 340,000 compounds, 0.99% hits; AID 493131;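 active = mean activation above about 17%, with every replicate also reaching it, limit read from the data, passing the limit was not always enough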
Target sequence (P13346 whole entry, looked up): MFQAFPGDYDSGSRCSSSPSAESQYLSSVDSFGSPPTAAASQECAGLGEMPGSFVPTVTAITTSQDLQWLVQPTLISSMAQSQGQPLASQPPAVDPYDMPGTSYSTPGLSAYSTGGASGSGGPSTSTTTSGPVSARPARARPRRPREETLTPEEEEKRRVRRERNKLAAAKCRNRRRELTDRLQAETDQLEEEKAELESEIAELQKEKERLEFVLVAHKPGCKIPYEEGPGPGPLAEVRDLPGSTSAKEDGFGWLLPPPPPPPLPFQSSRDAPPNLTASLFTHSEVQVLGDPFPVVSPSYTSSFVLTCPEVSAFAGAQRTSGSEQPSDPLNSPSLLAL
Platelet DG rel – platelet dense granule release activity; inhibition, %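 (compounds screened at 7.5 µM in platelet-rich plasma)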; human platelet-rich plasma, SFLLRN dense granule ATP release, luminescence; 300,000 compounds, 0.22% hits;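 active = mean replicate score, as percent of positive control, at or above 50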
MPTP block – permeability transition pore inhibition | isolated mouse mitochondria, Ca2+ swelling absorbance, 30 min | inhibition, % at 10 µM | 360,000 compounds, 1.4% hits | AID 602449;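 active = inhibition of 50% or more, scaled per plate between neutral and stimulator controls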
HSF1 inh – HSF1 inhibition; NIH3T3-HGL HSE-luciferase, MG132-induced, luminescence 8 h; active compounds read low; activity change, negative = inhibition, % at 7.5 µM (by protocol); 300,000 compounds, 0.77% hits;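 active = more than half of replicate wells show activity change below -50%, luminescence cut by over half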;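 also: luciferase reports HSF-1 transcriptional activity via heat shock element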
A number is an active result; 0 = inactive; - = no result shown.

SMILES	HSP90 refold inh	HSF1 activator	dFosB act	Platelet DG rel	MPTP block	HSF1 inh
CC(Cc1ccccc1)NCC(=O)Nc1cc(N(C)C)nc2ccccc12 (stereo not drawn)	0	58.0	0	0	0	0
O=C1CC=C2C3CC4N(CCC45c4cc(O)c(O)cc4N1C25)CC3=CCBr (stereo not drawn)	-	-	51.0	-	0	-
Cc1ccc(CN2CCN(Cc3ccccc3)CC2)cc1	0	-	0	0	0	-
CCC(=NCc1cc(OC)cc(OC)c1)c1c(O)[nH]c(=O)[nH]c1=O	0	0	0	0	0	0
CCn1nc(-c2ccccc2)nc2c(=O)n(C)c(=O)nc1-2	83.4	-	0	0	0	-
CC(=O)c1c(C)n(Cc2ccccc2Cl)c2ccc(O)cc12	0	0	0	0	0	0
O=[N+]([O-])CCO	-	-	0	-	0	-
CCCc1[nH]nc2c1C1(C(=O)N(Cc3ccccc3)c3ccccc31)C(C(=O)OC)=C(N)O2 (stereo not drawn)	0	55.5	0	0	0	0
Cc1ccc(OC(=O)N(C)C[C@H]2OCc3cnnn3CCCC(=O)N([C@H](C)CO)C[C@@H]2C)cc1	-	-	-	-	0	-
CCn1c(O)c(C=Nc2ccc(S(N)(=O)=O)cc2)c(=O)n(CC)c1=S	0	0	19.0	0	0	0
C/C=C1/C[C@@H](C)[C@](O)(CO)C(=O)OCC2=CCN3CC[C@@H](OC1=O)[C@@H]23	-	-	0	-	0	-
CCCC[N+]12CCC(CC1)C(C(O)(c1ccccc1)c1ccccc1)C2 (stereo not drawn)	0	0	0	0	0	-65.3
CS(=O)(=O)NCc1nnc2n1-c1ccc(Cl)cc1C(c1ccccc1)=NC2	0	0	0	0	0	0
COC(=O)C1=C(c2ccc(OC(F)(F)F)cc2)C[C@@H]2CC[C@H]1N2C(=O)NC(C)C	-	-	0	-	0	-
Cc1cc([N+](=O)[O-])c2ccccc2[n+]1[O-]	0	0	0	0	0	-78.0
CCn1c(O)c(C=Nc2ccc(S(N)(=O)=O)cc2)c(=O)[nH]c1=S	0	0	20.2	0	0	0
CN1Cc2cnnn2-c2ccccc2C1c1ccccc1 (stereo not drawn)	-	-	0	-	0	-
CCOc1cc2c(cc1OCC)-n1cccc1C(c1ccc(C(C)C)cc1)NC2 (stereo not drawn)	0	0	23.9	0	0	0
COc1ccc2c(c1OC)CN1CCc3cc4c(cc3[C@H]1C2)OCO4	-	-	0	-	0	-
CSc1ccc(C(=O)C2CCCN(Cc3cccnc3)C2)cc1 (stereo not drawn)	0	104.1	0	0	0	0
Cc1ccc2c(c1)C1CN(C)CCC1N2C(=O)Nc1cccc(C(F)(F)F)c1 (stereo not drawn)	0	0	0	0	0	-70.4
C=C1C(=O)OC2CC(C)C3C=CC(=O)C3(C)C(O)C12 (stereo not drawn)	-	-	0	-	0	-
CCC[N+]12CCC(CC1)C(C(O)(c1ccccc1)c1ccccc1)C2 (stereo not drawn)	0	0	0	0	0	0
Nc1ccccc1C(=O)OCC(=O)c1ccc2c(c1)OCCO2	0	0	0	0	0	-56.6
C=C1C(=O)O[C@H]2C[C@@H](C)[C@@H]3C=CC(=O)[C@@]3(C)C[C@H]12	-	0	-	0	-	-63.9
SMILES	HSP90 refold inh	HSF1 activator	dFosB act	Platelet DG rel	MPTP block	HSF1 inh
Cc1ccsc1/C=C1\C(=O)NC(=S)N(C)C1=O	0	0	0	0	0	-66.8
O=C1C(=O)c2ccccc2-c2ccccc21	0	0	0	0	0	-94.3
CC(=O)c1c(C)n(CC2CCCO2)c2ccc(O)cc12 (stereo not drawn)	0	69.9	0	0	0	0
COC(=O)C1=C(c2ccc(S(C)(=O)=O)cc2)C[C@@H]2CC[C@H]1N2C(=O)NCc1ccc(C(F)(F)F)cc1	-	0	0	0	0	0
O=C1C(=O)c2cccc3cccc1c23	0	0	0	0	0	0
O=C1CC=C2C3CC4N(CCC45c4ccccc4N1C25)CC3=CCO (stereo not drawn)	-	-	0	-	0	-
CCn1c(O)c(C=NCc2ccccc2)c(=O)[nH]c1=S	0	0	0	0	0	0
Cc1ccc2c(c1)[C@@H]1CN(C)CC[C@@H]1N2C(=O)Nc1cccc(C(F)(F)F)c1	0	0	0	0	0	0
COc1ccc(CC2C(=O)NC(C)C(=O)N(C)C3C(=O)N(C)C(Cc4ccc(O)c(c4)Oc4ccc(cc4)C3O)C(=O)NC(C)C(=O)NC(C)C(=O)N2C)cc1 (stereo not drawn)	-	-	0	-	0	-
COc1ccc(CN2CC=C(c3ccc(F)cc3)CC2)cc1Br	0	0	0	0	0	-67.9
Cc1ccccc1OP(=O)(Oc1ccccc1C)N1CCOCC1	-	-	-	-	0	-
CN1C(=O)/C(=C/c2ccc(Cl)s2)C(=O)NC1=S	0	0	0	0	0	0
NS(=O)(=O)c1ccc(N=Cc2c(O)n(C3CCCCC3)c(=O)n(C3CCCCC3)c2=O)cc1	0	0	0	0	0	0
C=C1C(=O)O[C@@H]2C[C@@H](C)[C@@H]3C=CC(=O)[C@@]3(C)[C@@H](OC(=O)CC(=O)O[C@H]3[C@@H]4C(=C)C(=O)O[C@@H]4C[C@@H](C)[C@@H]4C=CC(=O)[C@]43C)[C@H]12	-	0	0	0	0	-95.7
C=C1C(=O)O[C@H]2[C@H]1[C@H](OC(=O)CC(=O)O[C@@H]1C[C@@H](C)[C@@H]3C=CC(=O)[C@@]3(C)[C@H]3OC(=O)C(=C)[C@H]13)C[C@@H](C)[C@H]1C=CC(=O)[C@]12C	-	0	0	0	0	0
CNC(C)(C)Cc1ccccc1	-	-	0	-	0	-
NC(=O)c1cn(C2OC(CO)C(O)C2O)c2ncnc(N)c12 (stereo not drawn)	0	0	0	0	0	-66.2
Cc1c(OC(=O)N(C)C)ccc2c1O/C(=C\c1ccco1)C2=O	0	0	0	0	0	0
Cc1ccc2nc3c(cc2c1)CC1(C(=O)N(C)C(=O)N(C)C1=O)C1CCCCN31 (stereo not drawn)	0	81.2	0	0	0	0
CSCc1nnc2n1-c1ccc(Cl)cc1C(c1ccccc1)=NC2	0	0	0	0	0	-86.6
Cc1nc2ccccc2c(=O)n1-c1c(Cl)cccc1Cl	-	-	-	-	0	-
CC(=O)O[C@]1(C)C(=O)OC/C2=C/CN(C)CCC(OC(=O)[C@@](O)(C(C)O)C[C@H]1C)C2=O (stereo partly drawn)	0	-	0	0	0	0
c1ccc(CN2CCN(Cc3ccc4ccccc4c3)CC2)cc1	16.9	0	0	0	0	0
CCC(=NCc1ccco1)c1c(O)n(C2CCCCC2)c(=O)[nH]c1=O	0	66.4	0	0	0	0
CC(C)(O)/C=C/C(=O)C(C)(O)C1C(O)CC2(C)C3CC=C4C(C=C(O)C(=O)C4(C)C)C3(C)C(=O)CC12C (stereo not drawn)	-	69.1	0	-	0	69.1
O=C1NC(=S)N(C2CC2)C(=O)/C1=C/c1ccc2c(c1)CCN2CCCCl	0	0	0	0	0	-78.9

High-throughput results (PubChem)
